Reference: PubChem BioAssay (NCATS)
Results filed as inconclusive are left out. Where a call stands in place of a potency, no number is given. Unmarked numbers belong to inactive results. The source made the active and inactive calls. Calls come from the whole dose curve; as a rule, active = well fitted cell-killing curve with a large enough effect; inconclusive = small, poorly fitted or top-dose-only effect, or effect the other way; inactive = flat fitted curve, though single readings scatter. Where a SMILES comes first, the peptide text is derived from it. [ ]: non-standard residue; d: D form. ξ: configuration not given here. ξPhe(βξ-Me) = CC(c1ccccc1)C(N)C(=O)O; GABA = NCCCC(=O)O

Tested on: Hek293T
Experiment: Primary qHTS to identify gynecologic anti-cancer compounds using libraries of approved drugs and bioactive compounds (AID 1345084); note: nearly all actives have a fitted effect of over 55% in size
Settings: Gynecologic cancer cell panel viability, ATPlite luminescence, 48 h, control line for the selectivity index; series mostly up to 57.5 µM
Method in brief: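 Luminescence from the ATPlite ATP-monitoring reagent indicates viable cell number; lower signal means cytotoxicity. Cells received compound 16 h after seeding and were exposed for 48 h across five concentrations.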

**Q.** How did the Potency turn out when `CC(C)C(=O)O[C@@H]1[C@@H](O)[C@@H](O[C@H]2O[C@H](CO)[C@@H](O)[C@H](O)[C@H]2O)O[C@H](CO)[C@H]1O` was run?
**A.** inactive

**Q.** `C=C(C(=O)O)[C@@H]1CC=C2CCC[C@H](C)[C@@]2(C)C1` was tested. Which Potency did it give?
**A.** inactive

**Q.** With `CC1(C)CC[C@]2(C(=O)O)CC[C@]3(C)C(=CCC4[C@@]5(C)CCC(O[C@@H]6OC[C@H](O)[C@H](O)[C@H]6O[C@@H]6O[C@H](CO)[C@@H](O)[C@H](O)[C@H]6O)[C@@](C)(CO)C5CC[C@]43C)[C@@H]2C1` (some centres not stated) as the molecule, how does the Potency read?
**A.** inactive

**Q.** Which Potency does the source give for `CNc1nc(Nc2cnn([C@H]3CCN(C4COC4)C[C@@H]3F)c2Cl)ncc1C(F)(F)F` here?
**A.** inactive

**Q.** How did the Potency turn out when `Cc1coc2c1CC1OC1(C)CCC1OC1(C)C2` (configuration not stated) was run?
**A.** inactive

**Q.** How did the Potency turn out when `COC(=O)C1C(CC(C)=O)C=CC(O)C12Oc1cc(C)cc(O)c1C2=O` (configuration not stated) was run?
**A.** inactive

**Q.** For `CCOC(=O)[C@H]1O[C@@H]1C(=O)N[C@@H](CC(C)C)C(=O)NCCC(C)C`, which Potency is on record?
**A.** inactive

**Q.** For `C=C1CCC2C(C)(C)C(O)CCC2(C)C1CCC(C)CCOC(=O)CCC(=O)O` (configuration not stated), which Potency is on record?
**A.** inactive

**Q.** `CC1CCC2(C(=O)OC3OC(CO)C(O)C(O)C3O)CCC3(C(=O)O)C(=CCC4C5(C)CCC(OC6OC(C)C(O)C(O)C6O)C(C)(C)C5CCC43C)C2C1C` (configuration not stated) was tested. Which Potency did it give?
**A.** inactive

**Q.** For `C[C@@H]1O[C@@H](O[C@H]2[C@H](OC(=O)[C@]34CCC(C)(C)C[C@H]3C3=CCC5[C@@]6(C)C[C@H](O)[C@H](O[C@@H]7O[C@H](CO[C@@H]8OC[C@H](O)[C@H](O)[C@H]8O)[C@@H](O)[C@H](O)[C@H]7O)C(C)(C)C6CC[C@@]5(C)[C@]3(C)C[C@H]4O)OC[C@@H](O)[C@@H]2O)[C@H](O)[C@H](O[C@@H]2OC[C@](O)(CO)[C@H]2O)[C@H]1O[C@@H]1OC[C@H](O)[C@H](O[C@@H]2OC[C@@H](O)[C@H](O)[C@H]2O)[C@H]1O` (some centres not stated), which activity change, negative = cytotoxicity is on record?
**A.** 7.42% [at 6.55 µM]

**Q.** For `COc1cc(C)c(C(=O)O[C@H]2[C@@H](O)[C@H](n3ccc(=O)[nH]c3=O)O[C@@H]2CO)c(OC)c1`, which Potency is on record?
**A.** inactive

**Q.** With `CC(C)CC1NC(=O)C(C(C)c2ccccc2)NC(=O)C(C(C)C)NC(=O)C(C)NC(=O)CCCNC(=O)C(Cc2c[nH]c3ccccc23)NC(=O)C(C)NC1=O` (stereo not drawn) (cyclo([GABA]AV[ξPhe(βξ-Me)]LAW); configuration not given here) as the molecule, how does the Potency read?
**A.** inactive

**Q.** With `CC(C)Nc1cc(-c2c[nH]c(C(=O)N[C@H](CO)c3cccc(Cl)c3)c2)c(Cl)cn1` as the molecule, how does the Potency read?
**A.** inactive

**Q.** `COc1cc(N2CCC(O)CC2)ccc1Nc1cc(Nc2ccccc2S(=O)(=O)C(C)C)c2cc[nH]c2n1` was tested. Which Potency did it give?
**A.** inactive

**Q.** Which Potency does the source give for `O=C(O)C[C@@H](NC(=O)c1cc(-c2ccc(-c3ccncc3)cc2)cs1)c1ccccc1` here?
**A.** inactive

**Q.** How did the Potency turn out when `OC[C@H]1O[C@@H](n2cnc3c2NC=NC[C@H]3O)C[C@@H]1O` was run?
**A.** inactive

**Q.** For `CC1(C)C[C@H]2C3=CCC4[C@@]5(C)CC[C@H](O[C@H]6O[C@H](C(=O)O)[C@@H](O)[C@H](O)[C@H]6O[C@H]6O[C@H](CO)[C@@H](O)[C@H](O)[C@H]6O[C@@H]6O[C@H](CO)[C@@H](O)[C@H](O)[C@H]6O)[C@](C)(CO)C5CC[C@@]4(C)[C@]3(C)CC[C@@]2(C)[C@H](O[C@@H]2OC[C@H](O)[C@H](OC3O[C@H](CO)[C@@H](O)[C@H](O)[C@H]3O)[C@H]2O)[C@@H]1O` (some centres not stated), which activity change, negative = cytotoxicity is on record?
**A.** -1.35% [at 6.55 µM]

**Q.** `C[C@@H]1O[C@@H](O[C@H]2[C@H](OC(=O)[C@]34CCC(C)(C)C[C@H]3C3=CCC5[C@@]6(C)C[C@H](O)[C@H](O[C@@H]7O[C@H](CO)[C@@H](O[C@@H]8O[C@H](CO)[C@@H](O)[C@H](O)[C@H]8O)[C@H](O)[C@H]7O)[C@@](C)(CO)C6[C@H](O)C[C@@]5(C)[C@]3(C)C[C@H]4O)OC[C@H](O)[C@@H]2O)[C@H](O)[C@H](O)[C@H]1O[C@@H]1OC[C@@H](O)[C@H](O[C@@H]2OC[C@](O)(CO)[C@H]2O)[C@H]1O` (some centres not stated) was tested. Which activity change, negative = cytotoxicity did it give?
**A.** 1.73% [at 6.55 µM]

**Q.** Which Potency does the source give for `C[C@@H]1O[C@@H](OC[C@H]2O[C@@H](OCC3CCC4CC3C4(C)C)[C@H](O)[C@@H](O)[C@@H]2O)[C@H](O)[C@H](O)[C@H]1O` (some centres not stated) here?
**A.** inactive

**Q.** How did the Potency turn out when `CC(C)=CCC/C(C)=C/CC/C(C)=C/CC[C@]1(C)CCc2cc(O)cc(C)c2O1` was run?
**A.** inactive

**Q.** Which Potency does the source give for `CCCCS(=O)(=O)Nc1ncnc(OCCOc2ncc(Br)cn2)c1-c1ccc(Br)cc1` here?
**A.** inactive

**Q.** `C[C@@H]1O[C@@H](OC[C@H]2O[C@@H](OCCc3ccccc3)[C@H](O)[C@@H](O)[C@@H]2O)[C@H](O)[C@H](O)[C@H]1O` was tested. Which Potency did it give?
**A.** inactive
